From PubChem
Hits are enriched below; roughly 5.1% of the tested compounds scored in any of these assays.
GRIN3A LBD mod = modulates the human NR3A ligand-binding domain; AID 1259313; 340,000 compounds, 2.5% hits; Tm shift relative to glycine control, % at 25 µM; NR3A LBD differential scanning fluorimetry, Tm shift; 0% = protein alone, 100% = glycine-bound protein;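 active means melting temperature shift of at least 10% of the positive control shift, at one fixed dose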
CRFBP-R2 agonist = CRF-BP/CRF-R2 complex agonism | HEK293 CRF-R2/CRF-BP, calcium dye fluorescence (FLIPR); percent of saturating CRF peptide response | activation, % at 13.2 µM | 350,000 compounds, 0.46% hits;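 active means activation of at least 50%, plus an integration ratio under a set limit after plate pattern correction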
TMEM16A act = activators or potentiators of mouse TMEM16A chloride channel | Q8BHY3 | HEK293 TMEM16A/YFP-H148Q/I152L, iodide quench fluorescence; hits give low values | B-score at 10 µM | 340,000 compounds, 0.3% hits;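 active means fluorescence-ratio B-score plate-corrected deviation score at least 3 library SD below zero, with starting fluorescence score within 5 deviations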;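 further: channel opened by trigger with iodide after compound preincubation; score built on the fluorescence ratio of max minus min over baseline; more negative score means more quench and so TMEM16A activation or potentiation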
Target sequence (Q8BHY3 whole entry, looked up): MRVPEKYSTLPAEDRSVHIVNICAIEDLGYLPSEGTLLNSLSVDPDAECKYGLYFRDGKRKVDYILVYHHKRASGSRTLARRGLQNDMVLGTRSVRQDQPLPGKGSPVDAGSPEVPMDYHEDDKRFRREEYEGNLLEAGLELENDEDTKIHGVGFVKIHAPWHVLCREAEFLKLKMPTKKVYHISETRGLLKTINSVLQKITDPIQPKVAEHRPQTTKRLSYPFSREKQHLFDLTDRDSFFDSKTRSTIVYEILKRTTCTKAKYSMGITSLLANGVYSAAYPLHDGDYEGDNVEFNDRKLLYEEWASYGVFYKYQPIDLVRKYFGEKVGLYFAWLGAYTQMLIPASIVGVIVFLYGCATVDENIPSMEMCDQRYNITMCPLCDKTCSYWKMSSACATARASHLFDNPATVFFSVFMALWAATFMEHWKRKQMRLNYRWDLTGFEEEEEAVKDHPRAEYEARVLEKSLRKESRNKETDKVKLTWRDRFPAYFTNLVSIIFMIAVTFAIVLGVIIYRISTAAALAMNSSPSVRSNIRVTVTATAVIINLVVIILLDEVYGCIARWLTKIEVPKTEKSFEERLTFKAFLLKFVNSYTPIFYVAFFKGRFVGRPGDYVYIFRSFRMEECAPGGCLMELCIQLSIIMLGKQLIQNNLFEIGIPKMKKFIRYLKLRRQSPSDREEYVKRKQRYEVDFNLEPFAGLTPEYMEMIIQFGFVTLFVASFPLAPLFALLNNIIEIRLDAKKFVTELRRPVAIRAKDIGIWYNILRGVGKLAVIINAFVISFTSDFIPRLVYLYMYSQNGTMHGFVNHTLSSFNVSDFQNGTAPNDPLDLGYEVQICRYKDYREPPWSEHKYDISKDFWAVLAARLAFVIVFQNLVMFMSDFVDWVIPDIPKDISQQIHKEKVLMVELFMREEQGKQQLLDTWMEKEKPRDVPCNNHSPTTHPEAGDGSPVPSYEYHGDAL
ANO1 block = mouse TMEM16A channel inhibition, primary screen. HEK293 TMEM16A/YFP iodide influx fluorescence, ionomycin. normalized B-score (activity score, 25-100; higher = stronger inhibition) at 10 µM. 310,000 compounds, 1.2% hits;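 active means ratio plate-corrected score three or more library SD toward inhibition, starting fluorescence score within five deviations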;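 further: score derived from kinetic fluorescence span divided by baseline fluorescence per well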
CRFR2-BP antag = antagonists of CRF-binding protein/CRF-R2 receptor complex; AID 588475; 350,000 compounds, 0.59% hits; HEK293 CRF-R2/CRF-BP, CRF-induced calcium fluorescence; inhibition, % at 11.8 µM;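 active means inhibition of the ligand-induced calcium signal above about 50% at the single tested concentration, limit read from the data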
MPTP inh = blocks calcium-induced mitochondrial swelling; isolated mouse mitochondria, Ca2+ swelling absorbance, 30 min; inhibition, % at 10 µM; 360,000 compounds, 1.4% hits;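 active means inhibition of 50% or more, scaled per plate between neutral and stimulator controls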
A number is an active result; - = inactive; . = no result given.

SMILES	GRIN3A LBD mod	CRFBP-R2 agonist	TMEM16A act	ANO1 block	CRFR2-BP antag	MPTP inh
O=C(CCc1ccccc1Cl)Nc1ccc(S(=O)(=O)N2CCOCC2)cc1	18.6	-	-	-	-	-
CC(=O)Nc1ccc(C=NNc2ccc([N+](=O)[O-])cn2)cc1	24	-	-	.	-	-
CN(C(=O)c1ccncc1)c1ccccc1	11	-	-	-	-	-
O=C1NC(=O)/C(=C/c2cccc([N+](=O)[O-])c2)N1	-	-	-	-	-	-
Cn1c(/C(C#N)=C/c2ccc(O)cc2)nc2ccccc21	-	-	-	-	-	-
CN(Cc1cccc(-n2cccn2)c1)C(=O)CCc1nnc(C2CCCCC2)o1	-	-	-6.4	-	-	-
O=C(Nc1nc2ccccc2n1CCN1CCCC1)C1CCCCC1	-	-	-	-	-	-
CCOc1ccc(NS(=O)(=O)c2ccc(C(=O)NCCCN3CCCC3=O)cc2)cc1	-	-	-	-	-	-
CC(=O)Nc1ccc(Br)c2ccccc12	-	-	-	-	-	-
O=C1CC(C(=O)N2CCN(c3ccccc3O)CC2)CN1Cc1ccccc1 (configuration not stated)	-	-	-	-	-	-
COc1ccc(S(=O)(=O)N(Cc2cccs2)C2CCCC2)cc1	-	-	-	100	-	-
O=C(CCNS(=O)(=O)c1ccc(Br)cc1)NCc1ccc(Cl)cc1	-	-	-	-	-	-
CC1(C)CC(=O)C2=C(C1)OC(N)=C(C#N)C2c1ccccc1[N+](=O)[O-] (configuration not stated)	-	-	-4.63	-	-	-
C=CCn1ccc(=NC=C(C#N)C#N)c2ccccc21	-	-	-	-	-	-
CC1CCc2nc(NC(=O)C3COc4ccccc4O3)sc2C1 (configuration not stated)	-	-	-	-	-	-
COc1cc(C(=O)NCc2ccccc2Cl)ccc1OCC(=O)N1CCOCC1	-	-	-	.	62	-
CCOC(=O)c1cc2occc2n1Cc1ccc(F)cc1	15	-	-	-	-	-
O=C(CC(Nc1ccccc1)C(=O)O)c1ccccc1 (configuration not stated)	36	-	-	-	-	-
O=C1c2cccc3cccc(c23)C(=O)N1/N=C/c1ccc(O)cc1O	25.1	-	-	-	-	-
COc1ccc(-c2cn3ccccc3n2)cc1	26	-	-	-	-	-
O=C(COC(=O)CSc1cc(Cl)ccc1Cl)NCc1ccc2c(c1)OCO2	-	52	-	-	-	-
CC(=O)Nc1ccc(N(C(=O)CNC(=O)c2ccco2)C(C(=O)NC2CCCC2)c2ccco2)cc1 (configuration not stated)	-	-	-	-	-	-
Nc1c(C(=O)Nc2ccccc2Cl)nnn1-c1ccc2c(c1)OCCO2	-	-	-	-	-	-
CCCCCN(C(=O)CCC(=O)OCc1cccc(C(F)(F)F)c1)c1c(N)n(CCCC)c(=O)[nH]c1=O	-	-	-	-	-	-
CCc1ccc([C@H]2[C@@H]3C(=O)C[C@@H]4C(=O)N(Cc5ccccc5)C(=O)[C@@H]4[C@@H]3CN2S(=O)(=O)c2ccc(C)cc2)cc1	.	.	.	.	.	-
SMILES	GRIN3A LBD mod	CRFBP-R2 agonist	TMEM16A act	ANO1 block	CRFR2-BP antag	MPTP inh
CN(C(=O)c1cccc(C(=O)N(C)c2ccccc2)c1)c1ccccc1	-	-	-	-	-	-
Cc1cccc(N2CCN(C(=O)COc3ccc4c(c3)CCC4)CC2C)c1 (configuration not stated)	-	-	-	.	-	-
COc1cccc(/C=N/NC(=O)c2ccc3nc[nH]c3c2)c1	-	-	-	-	-	-
CCC1C(C#N)=C(N)OC2=C1C(=O)CC(C)(C)C2 (configuration not stated)	-	-	-	-	-	-
COc1cc(/C=N/NC(=O)c2cc(C3CC3)[nH]n2)ccc1O	-	-	-	-	-	-
Cc1ccc2c(c1)nnn2C1CCN(S(=O)(=O)c2ccc(C(=O)N(C)C)cc2)CC1	-	-	-	-	-	-
O=c1cc(-c2ccc(O)c(O)c2)oc2cc(O[C@@H]3O[C@H](CO)[C@@H](O)[C@H](O)[C@H]3O)cc(O)c12	-	-	-16	.	-	-
CCOc1ccc(/C=C/C(=O)Nc2cccc(C(C)=O)c2)cc1	28.6	-	-	-	-	-
C[C@H](CO)N1C[C@H](C)[C@@H](CN(C)S(C)(=O)=O)Oc2ccc(NC(=O)Cn3cnnn3)cc2C1=O	-	-	-	.	-	-
Cc1ccc(C2C(C(=O)c3ccco3)=C(O)C(=O)N2c2nnc(C)s2)cc1 (configuration not stated)	-	-	-	-	-	-
COc1ccccc1OCCNC(=O)c1ccc(C)c(S(=O)(=O)N2CCOCC2)c1	-	-	-	-	-	-
